Compound activity: PubChem BioAssay, National Center for Advancing Translational Sciences (NCATS)
PLK1 PBD block – inhibitors of human PLK1 polo-box domain binding | Plk1 PBD binding of FITC phosphopeptide, fluorescence polarization | Potency, µM, inactives show max response, negative = inhibition, usual class: inhibitors | actives 2.8% (n = 360,000); further: series mostly up to about 57 µM; on the % scale 0 is the no-effect control and ±100 the full control effect; nearly all actives have a fitted effect of over 65% in size
VDR inhibitor – vitamin D3 receptor (human) inhibition | VDR-SRC2-3 peptide fluorescence polarization, 2 h | Potency, µM, without a hit: max response, negative = inhibition, actives largely listed as inhibitors | actives 0.93% (n = 400,000); further: on the % scale 0 is the no-effect control and ±100 the full control effect
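Fluorescence polarization assay of small-molecule disruption of VDR binding to coregulator peptide SRC2-3. Compounds and controls pin-transferred, then read after 2 h incubation at ambient room temperature.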
BAZ2B inh – inhibitors of human BAZ2B bromodomain; AID 504333; actives 4.4% (n = 360,000); AlphaScreen BAZ2B-H3K14Ac peptide displacement; Potency, µM (doses to about 114 µM), inactives show top-dose activity change, negative = inhibition, hits mostly inhibitors; further: on the % scale 0 is the no-effect control and ±100 the full control effect; nearly all actives have a fitted effect of over 60% in size
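BAZ2B (50 nM) with biotin-H3(5-23)K14Ac peptide (50 nM) in PBS pH 7.4, 0.01% Tween-20, preformed 30 min, then compound 30 min at room temperature; top concentration 110uM. AlphaScreen streptavidin donor/nickel chelate acceptor beads (10 ug/mL final), 20 min dark, signal read.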
HP1b chromo inh – inhibitors of HP1-beta chromodomain binding to methylated histone tails; actives 0.56% (n = 390,000); AlphaScreen HP1-beta / biotin-H3K9me3 peptide binding; P83916; Potency, µM (doses to about 114 µM), for the others: at the highest dose activity change, negative = inhibition, most hits filed as inhibitors; AID 540317; further: nearly all actives have a fitted effect of over 70% in size
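Compound inhibition of the preformed complex between 50 nM HP1-beta and 50 nM biotinylated H3K9me3 peptide was read by AlphaScreen. Buffer was PBS pH 7.4 with 0.01% Tween-20. Incubations ran 30 min at room temperature, with 10 ug/mL donor/acceptor beads.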
L3MBTL1 block – blocks human L3MBTL1 | actives 0.66% (n = 230,000) | Potency, µM (series often up to 57.1 µM), inactives show top-dose activity, negative = inhibition, actives largely listed as inhibitors | AlphaScreen L3MBTL1–H3K9me1 peptide binding; further: on the % scale 0 is the no-effect control and ±100 the full control effect; nearly all actives have a fitted effect of over 60% in size
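AlphaScreen assay: L3MBTL1 (50 nM final) was preincubated 30 min at room temperature with biotinylated H3(1-15)K9me1 peptide (75 nM final), then 30 min with library compounds; streptavidin donor and nickel chelate acceptor beads (10 ug/mL final) added, 30 min dark.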
JMJD2A Tudor inh – JMJD2A Tudor domain (human) inhibition; AlphaScreen JMJD2A-Tudor / H3K4me3 peptide binding; Potency, µM (top dose mostly 114 µM), inactives show at the highest dose activity change, negative = inhibition, most hits filed as inhibitors; actives 4.4% (n = 390,000); further: on the % scale 0 is the no-effect control and ±100 the full control effect; nearly all actives have a fitted effect of over 50% in size
* = called active by the depositor; ? = inconclusive; nt = no result shown; [ ] = dose if it differs, or a comment. A selection: hits, their analogues and other compounds. The true share with any hit is near 6.9%. The call rests on the fitted dose curve; in most records, active means well fitted curve in the direction sought with a large enough effect; inconclusive means small, poorly fitted or top-dose-only effect, or another doubt; inactive means no such curve, though single readings can be large; an effect the other way counts as inactive or inconclusive. Potency means the concentration at half of the fitted maximal effect.

SMILES	PLK1 PBD block	VDR inhibitor	BAZ2B inh	HP1b chromo inh	L3MBTL1 block	JMJD2A Tudor inh
COc1ccc2c(c1)-c1nc(/N=C/c3ccccc3O)sc1CC2	-10.8%	-1.4%	?	?	-9.3%	?
O=[N+]([O-])c1ccccc1Nc1cccc(F)c1	4.0%	-0.7%	nt	?	nt	44.7µM*
CCC(=O)N1CCc2cc(Br)cc(S(=O)(=O)CCC(=O)NCCc3cccc(C)c3)c21	nt	-7.2%	0.1%	6.1%	nt	-9.0%
CCN1CCN(C(=S)c2ccc(SC)cc2)CC1	18.9µM*	?	3.2%	?	nt	-17.1%
CCOC(=O)c1sc(NCCNc2nc(C)c(C(=O)OCC)s2)nc1C	-2.0%	-13.0%	-12.3%	7.7%	5.1%	50.1µM*
CCc1cccc(NS(=O)(=O)c2c(C)[nH]c(=O)[nH]c2=O)c1	-0.9%	0.6%	10.4%	20.6%	nt	-13.5%
CCn1c(C)cs/c1=N\C(=S)Nc1ccccc1C	-8.7%	-8.7%	39.8µM*	-16.8%	-25.1%	?
COc1ccc(-n2c(C)cc(C(=O)CCl)c2C)cc1	?	?	44.7µM*	0.3%	nt	?
CCCCN(C)S(=O)(=O)c1ccc(C(=O)Nc2nnc(-c3ccco3)o2)cc1	-17.9%	-13.8%	nt	23.3%	nt	-17.4%
CNc1nc(NC#N)nc(SC)n1	29.9µM*	?	0.8%	14.4%	nt	-12.5%[11.4 µM]
c1ccc(CNc2nc3ccccc3n2CCN2CCOCC2)nc1	2.4%	1.3%	70.8µM*	19.2%	-4.9%	25.1µM*
NC(=S)N/N=C/c1ccc(C(F)(F)F)cc1	1.3%	-15.1%	-19.5%	23.1%	-6.5%	-23.0%
CC1=C(C#N)C(/C=N/OCc2ccc(F)cc2Cl)CC(=O)N1 (stereo unspecified)	29.9µM*	?	-36.8%	?	10.4%	?
CCC1CCc2[nH]nc(C(=O)O)c2C1 (stereo unspecified)	-3.8%	2.9%	?	6.9%	nt	50.1µM*
CCC12CC3CC(C1)CC(C(=O)NNC(N)=O)(C3)C2	-0.7%	0.9%	1.3%	36.6%	9.8%	-8.1%
CCCCNC(=O)C1CCC(CNS(=O)(=O)c2ccc(Cl)cc2)CC1 (stereo unspecified)	nt	9.8%	16.0%	25.5%	nt	-12.8%
CCN(CC)/C(N)=N/c1nc(C)cc(C)n1	-3.4%	-9.6%	-18.1%	11.3%	-2.8%	-6.1%
Cc1ccc2nc3cc([N+](=O)[O-])cc([N+](=O)[O-])c3cc2c1	0.947µM*	-20.5%	-29.9%	6.0%	nt	?
COc1ccc(C(=O)NCCSc2c(C)[nH]c3ccccc23)cc1	nt	-1.0%	70.8µM*	15.8%	nt	-32.8%
COCCCNCCOc1ccccc1-c1ccccc1	-1.2%	13.8%	-31.8%	-35.2%	?	25.1µM*
Cc1ccc(Cn2ccc(NC(=O)c3cc(-c4ccc(Cl)c(Cl)c4)on3)n2)cc1	nt	-4.3%	3.6%	17.3%	nt	-2.0%
COc1ccc2cc3c(N)nn(C(=O)c4ccc(OC)c(OC)c4)c3nc2c1	nt	1.8%	79.4µM*	26.6%	14.1%	-26.6%
COc1ccccc1N1CCN(C(=O)c2nn(-c3ccc(C)cc3)c(=O)n(C)c2=O)CC1	nt	10.6%	-19.3%	13.1%[57 µM]	nt	-12.8%
N#C/C(=C\c1cccs1)C(=O)c1ccccc1	6.7µM*	-14.1%	?	-12.4%	nt	-10.5%
O=C(c1cccs1)N1CCC(c2nc3c(nnn3Cc3c(Cl)cccc3Cl)c(=O)[nH]2)CC1	-4.1%	0.2%	-14.0%	-3.7%	nt	-18.3%
SMILES	PLK1 PBD block	VDR inhibitor	BAZ2B inh	HP1b chromo inh	L3MBTL1 block	JMJD2A Tudor inh
Cc1ccc2nc3c(nc2c1C)C(O)=C3O	10.6µM*	?	-3.4%	?	nt	-18.1%
Cc1cc(/C=N/n2cnnc2)c(C)n1-c1ccc(Cl)cc1	-9.6%	?	-38.9%	-8.6%	-13.3%	-29.8%
COCCNC(=S)N/N=C(\C)c1ccccc1O	-18.9%	-6.2%	10µM*	26.9%	17.6%	-9.6%
NC(=S)N/N=C/c1ccccc1[N+](=O)[O-]	?	-7.4%	-10.1%	?	0.8%	-12.1%
Cc1ccc(NC(=S)NNc2ccc([N+](=O)[O-])cc2S(=O)(=O)Nc2ccccc2C(=O)O)cc1C	26.7µM*	39.8µM*	11.2µM*	?	-21.6%	50.1µM*
COc1cccc(NC(=O)c2ccc3c(O)c(S(=O)(=O)c4ccccc4)c(=O)[nH]c3c2)c1	23.8µM*	?	-9.0%	-15.6%	nt	44.7µM*
COc1ccc(CNC(=O)CN2N=C(c3ccc(Cl)cc3)CCC2=O)cc1	nt	-6.8%	-1.6%	19.3%	nt	-11.3%
C=CCC1Cc2c(Br)cccc2C(CC=C)N1 (stereo unspecified)	-4.7%	1.7%	1.5%	42.5%	-23.4%	12.3%
CC(=O)c1c(C)[nH]c(=S)c(C#N)c1-c1ccc(Cl)cc1	-23.1%	?	-17.9%	14.3%	-5.6%	?
c1cc2c3c(cccc3c1)NC1(CCC3(CC1)Nc1cccc4cccc(c14)N3)N2	-7.5%	1.4%	28.2µM*	?	?	50.1µM*
COC(=O)c1ccccc1N(C)S(=O)(=O)c1cc2c3c(c1)CC(=O)N3CCC2	nt	4.3%	-19.0%	24.7%[57 µM]	nt	-11.0%
COc1ccccc1N1CCNC(C)C1=O (stereo unspecified)	8.44µM*	79.4µM*	-11.3%	2.1%	10.9%[2.29 µM]	?
CCc1ccc(NC(=O)CCS(=O)(=O)c2ccc3c(c2)oc(=O)n3C)cc1	nt	-10.1%	7.0%[57.1 µM]	14.1%	nt	-8.1%
COc1ccc(N2CC(NC(=O)C(=O)c3c[nH]c4ccccc34)CC2=O)cc1 (stereo unspecified)	nt	15.7%	4.4%	29.6%	nt	4.9%
O=C(NCCc1ccccc1)c1cnc2sc(N3CCCCCC3)nn2c1=O	nt	2.2%	-5.6%	6.8%	nt	-10.7%
Cc1cc(C)cc(OCC(=O)NCC2(N3CCOCC3)CCCCC2)c1	nt	9.0%	-38.4%	59.1%	nt	5.6%
COc1cccc(Cn2cccc(NC(=O)NC3CCCCC3)c2=O)c1	-6.7%	3.0%	?	10.1%	nt	-13.9%
CCCS(=O)(=O)N1CCCC(C(=O)NCCOC)C1 (stereo unspecified)	nt	8.0%	1.6%	21.9%	nt	-23.9%
CCCCN(C(=O)c1ccccc1F)c1c(N)n(CCC)c(=O)[nH]c1=O	-2.9%	-5.9%	-12.5%	29.0%	nt	79.4µM*
CN(C)/C=C(/C(=O)c1ccc(Cl)cc1)n1cncn1	-0.4%	12.6%	-3.2%	53.5%	14.3%	-12.6%
CCCOc1cccc(C(=O)Nc2ccc(-c3nc4ccccc4s3)c(Cl)c2)c1	nt	9.0%	3.7%	7.2%	nt	-2.4%
